In PubChem BioAssay (NCATS):
Results filed as inconclusive are left out. Active and inactive are the calls of the source. The call rests on the fitted dose curve; in most records, active means well fitted inhibition curve with a large enough effect in the repeat runs; inconclusive means weak or mixed curves; inactive means flat fitted curve, though single readings scatter.

Molecular target: Cytochrome P450 2D6 (Homo sapiens) (UniProt P10635)
Assay: Cytochrome P450 family 2 subfamily D member 6 (CYP2D6) small molecule antagonists: luciferase biochemical (cell-free) qHTS assay (AID 1645840); further: nearly all actives have a fitted effect of over 55% in size
Settings: P450-Glo CYP2D6 enzyme, luciferin luminescence, 1 h; series mostly up to 57.4 µM
In short: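 P450-Glo CYP2D6 system: proluciferin substrate converted by enzyme to luciferin, read by luminescence proportional to activity. Enzyme-substrate mix with compound 10 min at room temperature, then NADPH regeneration 1 h before detection reagent.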
Potency means the concentration at half of the fitted maximal effect.

Cytochrome P450 2D6 (Homo sapiens), sequence (P10635 whole entry, looked up): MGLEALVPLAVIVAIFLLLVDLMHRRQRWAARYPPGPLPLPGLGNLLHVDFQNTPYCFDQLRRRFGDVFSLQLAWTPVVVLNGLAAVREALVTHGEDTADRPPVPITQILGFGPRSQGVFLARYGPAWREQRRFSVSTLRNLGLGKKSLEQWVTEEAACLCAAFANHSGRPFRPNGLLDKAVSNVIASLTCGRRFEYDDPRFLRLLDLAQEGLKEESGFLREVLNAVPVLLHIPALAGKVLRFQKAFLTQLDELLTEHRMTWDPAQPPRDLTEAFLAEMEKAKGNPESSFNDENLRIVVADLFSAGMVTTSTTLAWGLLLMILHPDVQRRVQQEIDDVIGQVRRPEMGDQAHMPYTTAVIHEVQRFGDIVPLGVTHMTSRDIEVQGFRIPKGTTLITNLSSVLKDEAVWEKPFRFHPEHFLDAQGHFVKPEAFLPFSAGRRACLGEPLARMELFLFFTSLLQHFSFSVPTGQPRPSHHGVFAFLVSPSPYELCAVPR

| Structure (SMILES) | Potency |
| --- | --- |
| O=C(c1ccccc1)c1ccc2nc(NC(=O)c3csc(C4CCN(c5ncnc6ccsc56)CC4)n3)[nH]c2c1 | inactive |
| COc1cccc(-c2cc(NCc3ccc4c(c3)OCO4)nc(N)n2)c1 | 0.756 µM (active) |
| Cn1ncnc1COc1nn2c(-c3cc(F)ccc3F)nnc2cc1C(C)(C)C | inactive |
| COCCOc1ccc(N2CCN(CCn3ncc4c3nc(N)n3nc(-c5ccco5)nc43)CC2)cc1 | inactive |
| CN(CCc1ccc(Nc2ncc(-c3cccnc3)s2)cc1)Cc1ccccc1 | 1.2 µM (active) |
| CN(c1ccccc1CNc1nc(Nc2ccc3c(c2)CC(=O)N3)ncc1C(F)(F)F)S(C)(=O)=O | 23.9 µM (active) |
| CC(C)(C)c1cc(Br)cc([C@H](CC(=O)O)NC(=O)CNC(=O)c2cc(O)cc(NC3=NCC(O)CN3)c2)c1 (some centres undefined) | inactive |
| O=C(O)c1cccc(S(=O)(=O)N2CCc3ccccc3C2)c1 | inactive |
| N#Cc1ccc2[nH]cc(CCCCN3CCN(c4ccc5oc(C(N)=O)cc5c4)CC3)c2c1 | 4.77 µM (active) |
| NC(=O)c1cnc(NCCc2ccc(O)c(Cl)c2)nc1NCc1ccccc1 | 15.1 µM (active) |
| COc1cc2c(NC3CCN(CC4CCCCC4)CC3)nc(N3CCCN(C(C)C)CC3)nc2cc1OCCCN1CCCCC1 | 12 µM (active) |
| Cc1c[nH]c2nccc(Oc3c(F)cc(Nc4cc(Cl)nc(N)n4)cc3F)c12 | 6.74 µM (active) |
| CCCCCCOc1cc2c(cc1N(C)c1ncc(C(=O)O)cn1)C(C)(C)CCC2(C)C | 10.7 µM (active) |
| CCS(=O)(=O)N1CCN(c2ccc(Nc3ncc(C(N)=O)c(NC4CC4)n3)cc2)CC1 | inactive |
